Screening data from PubChem.
In the library only some 21% were active in any assay of this set; here they are far more common.
Shiga inhibitor: blocks Shiga toxin action in Vero cells. inhibition, % at 38.7 µM. 9.2% of 290,000 active. Vero cells, Shiga toxin protein synthesis inhibition reporter; in the data active = inhibition mostly above about 28%, no sharp cut-off; inactive = mostly below about 43%
Cycloheximide cs: counter-screen for Shiga toxin inhibitors: cycloheximide protein synthesis inhibition; cell reporter, cycloheximide protein synthesis inhibition counterscreen; max response, %; 12% of 300,000 active; AID 2314; in the data active = max response mostly above about 13%, no sharp cut-off; inactive = mostly below about 14%; also: read at 38.3 µM for the half of the compounds with a filed dose
AMA1-RON2 inh: inhibitors of Plasmodium falciparum AMA1-RON2 interaction. AlphaScreen AMA1-biotinylated RON2 peptide binding. AID 720542. Potency, µM (highest dose often 58.2 µM), most hits filed as inhibitors. 0.2% of 360,000 active; also: nearly all actives have a fitted effect of over 45% in size
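AMA1 (3D7) with his tag at 25 nM final met compounds first, then biotinylated RON2 peptide at 25 nM; detection used donor plus acceptor beads, 10 µg/mL apiece, read by AlphaScreen after 30 min at room temperature.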
Pf growth 48h: inhibits P. falciparum growth in the first generation, 48 h; P. falciparum luciferase growth in erythrocytes, 48 h; Potency, µM (highest dose often 28.7 µM), actives largely listed as inhibitors; 5.9% of 310,000 active
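Read-out is firefly luciferase luminescence from an integrated reporter in P. falciparum, so falling signal marks reduced parasite growth. Infected erythrocytes were at 2% hematocrit and 0.1% parasitemia (final) in Albumax-supplemented RPMI 1640.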
HCV inhibitor: inhibitors of hepatitis C virus infection; Huh7.5.1 HCVcc-Cre infection, luciferase reporter, 44 h; Potency, µM (titrated, usually from 41.8 µM), usual class: inhibitors; 3.4% of 340,000 active; AID 651820
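1,000 cells/well; 4 h culture; + compound; + HCVcc-Cre (~0.5 moi); 44 h; luciferase substrate, RT 15 min; read 15 sec.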
Pf growth 96h: P. falciparum growth inhibition at 96 hour, primary screen for plastid delayed-death inhibitors; P. falciparum luciferase reporter growth, 96 h; Potency, µM (titrated, usually from 28.7 µM), most hits filed as inhibitors; 6.9% of 320,000 active
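Infected RBCs, 2% Hct / 0.05% parasitemia final; luciferase-reporter P. falciparum; cpd 96 h, 37 C, 5% CO2; luciferase detection reagent; luminescence.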
Numbers stand for hits; 0 = inactive; ? = inconclusive; - = not tested or not shown. Unless noted, calls follow the shape of the dose curve; as a rule, active = well fitted curve in the direction sought with a large enough effect; inconclusive = small, poorly fitted or top-dose-only effect, or another doubt; inactive = no such curve, though single readings can be large; an effect the other way counts as inactive or inconclusive.

SMILES | Shiga inhibitor | Cycloheximide cs | AMA1-RON2 inh | Pf growth 48h | HCV inhibitor | Pf growth 96h
CCOC(=O)c1c(C)[nH]c(C)c1C(=O)COC(=O)CNC(=O)C1CCCCC1 | 0 | 0 | 0 | 0 | 0 | 0
CCCCCCCCC(=O)c1c(OC)oc(C=O)cc1=O | - | - | 0 | - | - | -
Cc1ccc(S(=O)(=O)NC(C)C(=O)OCC(=O)N(C)c2ccccc2)cc1 (stereo not given) | - | - | 0 | 0 | 0 | 0
COc1ccc(-n2nc(C(=O)NCC(=O)NCc3ccc(F)cc3)c3ccccc3c2=O)cc1 | 0 | 0 | 0 | ? | 0 | 6.6µM
O=C(COC(=O)c1ccncc1)c1ccc(Br)cc1 | 0 | 0 | 0 | 0 | 0 | 0
CCCC(NCC(=O)Nc1cc(S(=O)(=O)N2CCOCC2)ccc1OC)c1ccccc1 (stereo not given) | - | - | 0 | 12µM | ? | 12µM
COCCN1C=C(C(=O)OC)C(c2ccc(Cl)cc2)C(C(=O)OC)=C1 | 0 | 0 | 0 | 10µM | 0 | 0
Cc1ccc(C(=O)CCc2ccc(N)cc2)cc1 | 96 | 31 | 0 | 0 | ? | 0
Cc1ccc(NC(=O)CN(C)C(=O)C2COc3ccccc3O2)cc1 (stereo not given) | 0 | 0 | 0 | 0 | 0 | ?
CC1(C)[C@H]2CC=C(CN3CCC(N4CCC(C(=O)N5CCCC5)CC4)CC3)[C@@H]1C2 | 0 | 0 | 0 | ? | 31.6µM | 0
COc1cccc(C(=O)NC(=S)Nc2ccc(N(C)C)cc2)c1 | 102 | 34 | ? | 0 | 0 | 0
CCN(CC)C(=O)c1ccc(-c2nnc(Nc3cccc(O)c3)c3ccccc23)cc1 | - | 0 | 0 | 2.94µM | 0 | 0
O=C(N/N=C/c1cccs1)c1cccc(NC(=O)c2ccccc2Cl)c1 | 0 | 17.5 | 0 | 0 | 0 | 0
Cc1ccc(/C=C2/Sc3ccc(C(=O)NCCN4CCOCC4)cc3NC2=O)cc1 | 0 | 0 | 0 | ? | 0 | ?
OC1(c2ccc(Cl)cc2)CCN(Cc2cn[nH]c2-c2ccccc2)CC1 | 0 | 0 | 0 | ? | ? | 9.28µM
O=S(=O)(c1ccc(Nc2ccc(-c3ccc4c(c3)OCCO4)nn2)cc1)N1CCCC1 | 0 | 54 | 0 | - | ? | ?
COc1ccc(S(=O)(=O)N2CCOCC2)cc1NC(=O)COc1ccc(C(C)=O)cc1OC | - | - | 0 | 0 | 0 | 0
Cc1ccc(NC(=O)C2CCN(S(=O)(=O)c3c(C)nn(C)c3C)CC2)c(Cl)c1 | 0 | 0 | 0 | 0 | 0 | ?
O=C(CN1C(=O)COc2ccccc21)NCCCN1CCCCC1 | 0 | 0 | 0 | 0 | 0 | 1µM
Cc1cccn2c(=O)c3c(nc12)N1CCCCCC1C1(C3)C(=O)N(C)C(=O)N(C)C1=O (stereo not given) | 0 | 0 | 0 | ? | 0 | 2.6µM
Cc1ccc(C)c(-n2c(N)c(C(N)=O)sc2=S)c1 | 0 | 0 | 0 | 0 | ? | 0
CCOC(=O)N1CCN(C(=O)c2cc(COc3cccc(C(C)=O)c3)on2)CC1 | 0 | 41 | 0 | 0 | 0 | 0
O=C(CN(C(=O)Cn1nnc(-c2ccccc2F)n1)c1cnc2ccccc2c1)NCC1CCCO1 (stereo not given) | 0 | 0 | 0 | 9.3µM | 0 | ?
CCOC(=O)N1CCN(C(=O)CN2C(=O)COc3ccc(S(=O)(=O)N4CCOCC4)cc32)CC1 | 0 | 0 | 0 | 0 | 0 | 0
c1ccc(CCNc2ncnc3c2cnn3-c2ccccc2)cc1 | 66.4 | 43.9 | 0 | 0 | ? | 0
SMILES | Shiga inhibitor | Cycloheximide cs | AMA1-RON2 inh | Pf growth 48h | HCV inhibitor | Pf growth 96h
CC(C)C(=O)NC(=S)Nc1ccccc1N1CCN(C(=O)c2ccc(Cl)cc2)CC1 | 0 | 32 | 0 | 1.5µM | 0 | 0
CC1=CC(=O)N(c2ccn(C)n2)C1=O | 0 | 0 | 0 | ? | 0 | ?
Cc1ccc(C(=O)N2CCCC(Nc3ccc(F)cc3)C2)cc1C (stereo not given) | 0 | 0 | 0 | ? | 0 | 0
c1ccc(CSc2nc3ccccc3[nH]2)cc1 | 57 | 44 | 0 | 0 | 0 | 0
Cc1cc(C)cc(NC(=O)Cn2nnc(C(=O)NCc3ccc4c(c3)OCO4)c2N)c1 | 0 | 0 | 0 | 0 | 0 | 0.1µM
COc1ccccc1C1(CC(=O)O)CCOC(C(C)C)C1 (stereo not given) | 0 | 0 | 0 | 0 | 0 | 0
COc1ccc(C2=Nn3c(nnc3-c3ccccc3O)SC2)cc1OC | 0 | 0 | - | - | - | -
O=Cc1ccc2c(c1)OCCOCCOCCOCCO2 | - | - | 0 | - | - | -
